Data on four compounds can be found in PubChem BioAssay (NCI).

Each structure is given as a SMILES string. The panel holds about 83,000 compounds, 20% with a hit somewhere; the sample as a whole holds those more often.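 Growth was measured after 48 h exposure to one concentration of compound in 96-well plates. Values under 10 count as active.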 The source made the active and inactive calls.

The subject of the assay is MDA-MB-468 breast. In words: NCI-60 one-dose screen, 48 h (100 = growth as untreated, 0 = no growth, -100 = all killed). The following applies: 10 µM unless noted.
Take `Cc1cc(C(=O)O)c(N)c(C)n1`: the growth is 120% (inactive).

In the case of `O=[N+]([O-])c1cc(S(=O)(=O)c2ccc(F)c([N+](=O)[O-])c2)ccc1F`, the growth was 88.4% (inactive).

For `COc1ccc(C(=O)c2cc3c(N)c(C(=O)Nc4cccc(OC)c4)sc3nc2C)cc1`, the growth is 4.38% (active).

Take `COc1cc(-c2csc(NC(=O)Nc3ccc(Cl)cc3)n2)cc(OC)c1OC`: the growth is 13.5% (inactive).
